Inconclusive results are not listed. A call without a number means that no potency is given here. The source made the active and inactive calls. Calls come from the whole dose curve; as a rule, active = well fitted curve in the direction sought with a large enough effect; inconclusive = small, poorly fitted or top-dose-only effect, or another doubt; inactive = no such curve, though single readings can be large; an effect the other way counts as inactive or inconclusive.
How the values were obtained:
[1] = Cell Viability - LYMP1-003 - Assay at 40 hr (AID 964); note: nearly all actives have a fitted effect of over 60% in size; note: potency is the fitted concentration of half-maximal effect
Method in brief: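 LYMP1-003 human lymphoblastoid cells, 2500/well, preincubated 5 h at 37 C, then treated with compound for 40 h at 37 C. Intracellular ATP read by CellTiter-Glo luminescence after 30 min at room temperature; AC50 from Hill-equation fits.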

[2] = Cell Viability - LYMP2-003 (AID 965);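 note: cells exposed to compounds for 24 h before reading; nearly all actives have a fitted effect of over 50% in size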; note: potency is the fitted concentration of half-maximal effect
Method in brief: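 Human lymphoblastoid cells (2500/well) were pre-incubated 5 hr at 37 C, then exposed to compounds over a concentration range for 24 hr at 37 C. Intracellular ATP was read by CellTiter-Glo luminescence; AC50 came from Hill-equation fits.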

[3] = Cell Viability - LYMP2-004 (AID 966); note: nearly all actives have a fitted effect of over 65% in size; note: potency is the fitted concentration of half-maximal effect
Method in brief: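 Lymphoblastoid LYMP2-004 cells, 2500 per well, were preincubated for 5 hr and then treated with compound for 24 h at 37 C in complete medium. Viability was read as cellular ATP by CellTiter-Glo luminescence, and AC50 values were taken from Hill fits to concentration-response data.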

[4] = Cell Viability - LYMP2-005 (AID 967); note: potency is the fitted concentration of half-maximal effect
Method in brief: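 CellTiter-Glo luminescence (cellular ATP) read-out; LYMP2-005 lymphoblastoid cells, 2500/well, 5 h pre-incubation, then 24 h compound exposure at 37 C in complete medium. Tetraoctylammonium bromide positive control; AC50 by standard Hill fit.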

[5] = Cell Viability - LYMP2-009 (AID 968); note: nearly all actives have a fitted effect of over 55% in size; note: potency is the fitted concentration of half-maximal effect
[6] = Cell Viability - LYMP2-011 (AID 969); note: nearly all actives have a fitted effect of over 60% in size
Method in brief: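 2500 cells/well in complete medium, compound-treated 24 h at 37 C. Viability read as intracellular ATP by CellTiter-Glo luminescence after 30 min at room temperature. AC50 from Hill fits of qHTS concentration-response data.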

[7] = Cell Viability - LYMP2-013 (AID 970); note: series mostly up to about 92 µM; nearly all actives have a fitted effect of over 55% in size
Excerpt: (§1) NIH Chemical Genomics Center [NCGC]
(§2) NIH Molecular Libraries Screening Centers Network [MLSCN]
(§3) National Institutes of Environmental Health Sciences [NIEHS]
(§4) National Toxicology Program [NTP]
(§5) We have developed a 1536-well cell-based assay for quantitative high throughput screening (qHTS) against a number of cell lines to determine in vitro cytotoxicity of small molecules. This particular assay uses a human lymphoblastoid cell line (LYMP2-013) purchased from Coriell Institute for Medical Research.
(§6) NCGC Assay Protocol Summary:
(§7) The CellTiter-Glo luminescent cell viability assay (Promega) is a homogeneous method to measure the number of viable cells in culture. The end point readout of this assay is based on quantitation of intracellular ATP, an indicator of metabolic activity, using the luciferase reaction. Luciferase catalyzes the oxidation of beetle Luciferin to oxyluciferin and light in the presence of ATP. The luminescent signal is proportional to amount of ATP present.
(§8) Using the CellTiter-Glo luminescent cell viability assay, the amount of cellular ATP was measured in the lymphoblastoid cell line with complete culture medium following compound treatment for 24 hours. The assay was performed in opaque white Kalypsys 1536-well plates. In the screen, tetraoctylammonium bromide was used as positive control. Library compounds were measured for their ability to cause acute toxicity in the cell line, as reflected by a decrease in intracellular ATP levels, in a concentration-dependent manner. […] AC50 values were determined from concentration-response data modeled with the standard Hill equation.
(§9) qHTS protocol for CellTiter Glo lymphoblastoid cellular assay
(§10) [Step] [Parameter] [Value] [Description]
(§11) 1. Reagent; 5 uL; 2500 lymphoblastoid cells/well
(§12) 2. Time; 5 hr; 37 C incubation
(§13) 4. Controls; 23 nL; Tetraoctylammonium bromide 6.4pM to 92 uM
(§14) 5. Time; 24 hr; 37 C incubation
(§15) 6. Reagent; 5 uL; CellTiter Glo reagent
(§16) 7. Time; 30 min; Room Temperature
(§17) 8. Detection; Luminescence; Viewlux plate reader
(§18) Keywords: cell viability, cytotoxicity, lymphoblastoid cell line, luminescence, NTPHTS, NTPHTS_NCGC, NIEHS, DSSTox, MLSMR, MLSCN, NIH Roadmap, qHTS, NCGC

[8] = Cell Viability - LYMP2-015 (AID 971); note: nearly all actives have a fitted effect of over 55% in size
Method in brief: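 LYMP2-015 human lymphoblastoid cells (2500/well) in complete medium, compound-treated 24 h at 37 C; viability read as cellular ATP by CellTiter-Glo luminescence after 30 min at room temperature. AC50 from Hill-equation fits of qHTS concentration-response data.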

[9] = Cell Viability - LYMP2-017 (AID 972); note: series mostly up to about 92 µM; nearly all actives have a fitted effect of over 55% in size
Excerpt: as §1, §2, §3, §4
as §5, with “(LYMP2-017)” for “(LYMP2-013)”
as §6, §7, §8, §9, §10, §11, §12, §13, §14, §15, §16, §17, §18

[10] = Cell Viability - LYMP2-019 (AID 973); note: nearly all actives have a fitted effect of over 55% in size
Method in brief: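 Human lymphoblastoid LYMP2-019 cells (2500/well) preincubated 5 h at 37 C, then treated 24 h at 37 C in complete medium. Viability by CellTiter-Glo ATP luminescence after 30 min at room temperature; AC50 from Hill fits.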

**Q.** Which Potency [1] does the source give for `Nc1ncn([C@@H]2O[C@H](CO)[C@@H](O)[C@H]2O)c(=O)n1` here?
**A.** 12.6 µM (active)

**Q.** What about the Potency [2] of the same compound?
**A.** 10 µM (active)

**Q.** What about the Potency [3] of the same compound?
**A.** 12.6 µM (active)

**Q.** What about the Potency [4] of the same compound?
**A.** 12.6 µM (active)

**Q.** And the Potency [5]?
**A.** 15.8 µM (active)

**Q.** Which Potency [1] does the source give for `NC(=O)N1c2ccccc2C=Cc2ccccc21` here?
**A.** inactive

**Q.** And the Potency [2]?
**A.** inactive

**Q.** What about the Potency [3] of the same compound?
**A.** inactive

**Q.** And the Potency [4]?
**A.** inactive

**Q.** And the Potency [5]?
**A.** inactive

**Q.** And the outcome [6]?
**A.** inactive

**Q.** And the outcome [7]?
**A.** inactive

**Q.** What about the outcome [8] of the same compound?
**A.** inactive

**Q.** What about the outcome [9] of the same compound?
**A.** inactive

**Q.** And the outcome [10]?
**A.** inactive

**Q.** Which results are given for `CCCCNC(=O)NS(=O)(=O)c1ccc(C)cc1`?
**A.** Potency [1]: inactive; Potency [2]: inactive; Potency [3]: inactive; Potency [4]: inactive; Potency [5]: inactive; outcome [6]: inactive; outcome [7]: inactive; outcome [8]: inactive; outcome [9]: inactive; outcome [10]: inactive

**Q.** Which results are given for `COc1cc(Cc2cnc(N)nc2N)cc(OC)c1OC`?
**A.** Potency [1]: inactive; Potency [2]: inactive; Potency [3]: inactive; Potency [4]: inactive; Potency [5]: inactive; outcome [6]: inactive; outcome [7]: inactive; outcome [8]: inactive; outcome [9]: inactive; outcome [10]: inactive

**Q.** What does the source list for `O=c1[nH]c(=O)n([C@H]2C[C@H](O)[C@@H](CO)O2)cc1Br`?
**A.** Potency [1]: inactive; Potency [2]: inactive; Potency [3]: inactive; Potency [4]: inactive; Potency [5]: inactive; outcome [6]: inactive; outcome [7]: inactive; outcome [8]: inactive; outcome [9]: inactive; outcome [10]: inactive

**Q.** With `Nc1nc(N)c2nc(-c3ccccc3)c(N)nc2n1` as the compound, how does the Potency [2] read?
**A.** inactive

**Q.** What about the Potency [3] of the same compound?
**A.** inactive

**Q.** What about the Potency [4] of the same compound?
**A.** inactive

**Q.** And the Potency [5]?
**A.** inactive

**Q.** What about the outcome [6] of the same compound?
**A.** inactive

**Q.** What about the outcome [7] of the same compound?
**A.** inactive

**Q.** What about the outcome [8] of the same compound?
**A.** inactive

**Q.** What about the outcome [10] of the same compound?
**A.** inactive

**Q.** With `COc1ccc(CN(CCN(C)C)c2ccccn2)cc1` as the compound, how does the Potency [1] read?
**A.** inactive

**Q.** What about the Potency [2] of the same compound?
**A.** inactive

**Q.** What about the Potency [3] of the same compound?
**A.** inactive

**Q.** And the Potency [4]?
**A.** inactive

**Q.** And the Potency [5]?
**A.** inactive

**Q.** And the outcome [6]?
**A.** inactive

**Q.** What about the outcome [7] of the same compound?
**A.** inactive

**Q.** What about the outcome [8] of the same compound?
**A.** inactive

**Q.** What about the outcome [9] of the same compound?
**A.** inactive

**Q.** And the outcome [10]?
**A.** inactive

**Q.** Which Potency [1] does the source give for `COC(=O)[C@H]1[C@H]2C[C@@H]3c4[nH]c5cc(OC)ccc5c4CCN3C[C@H]2C[C@@H](OC(=O)c2cc(OC)c(OC)c(OC)c2)[C@@H]1OC` here?
**A.** 39.8 µM (active)

**Q.** With `CN=C(NC#N)NCCSCc1nc[nH]c1C` as the compound, how does the Potency [1] read?
**A.** inactive

**Q.** And the Potency [2]?
**A.** inactive

**Q.** What about the Potency [3] of the same compound?
**A.** inactive

**Q.** And the Potency [4]?
**A.** inactive

**Q.** What about the Potency [5] of the same compound?
**A.** inactive

**Q.** What about the outcome [6] of the same compound?
**A.** inactive

**Q.** What about the outcome [7] of the same compound?
**A.** inactive

**Q.** What about the outcome [8] of the same compound?
**A.** inactive

**Q.** What about the outcome [9] of the same compound?
**A.** inactive

**Q.** What about the outcome [10] of the same compound?
**A.** inactive

**Q.** What does the source list for `CCCCOCCOCCOCc1cc2c(cc1CCC)OCO2`?
**A.** Potency [1]: inactive; Potency [2]: inactive; Potency [3]: inactive; Potency [4]: inactive; Potency [5]: inactive; outcome [6]: inactive; outcome [7]: inactive; outcome [8]: inactive; outcome [9]: inactive; outcome [10]: inactive

**Q.** For `NC(=Nc1ccccc1)Nc1ccccc1`, which Potency [1] is on record?
**A.** inactive

**Q.** What about the Potency [2] of the same compound?
**A.** inactive

**Q.** What about the Potency [3] of the same compound?
**A.** inactive

**Q.** And the Potency [4]?
**A.** inactive

**Q.** And the Potency [5]?
**A.** inactive

**Q.** What about the outcome [6] of the same compound?
**A.** inactive

**Q.** And the outcome [7]?
**A.** inactive

**Q.** What about the outcome [8] of the same compound?
**A.** inactive

**Q.** And the outcome [9]?
**A.** inactive

**Q.** What about the outcome [10] of the same compound?
**A.** inactive
